Values joined by “and” are separate entries in the source; they are usually repeats but may differ in a detail not shown here. Identical values can stand only once. The panel holds about 83,000 compounds, 20% with a hit somewhere; the sample as a whole holds those more often.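 The test compound was applied at a single concentration to cells in 96-well plates for 48 hours, and percent growth was recorded.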 Active and inactive are the calls of the source. The calls were made as follows: active = growth percent below 10; inactive = the rest.
Legend:
Test in all cases: NCI-60 one-dose screen, 48 h (100 = growth as untreated, 0 = no growth, -100 = all killed)
Settings in all cases: 10 µM unless noted
[1] = tested on: T-47D breast
[2] = tested on: BT-549 breast
[3] = tested on: MDA-MB-435 melanoma
[4] = tested on: MCF7 breast
[5] = tested on: HCT-116 colon
[6] = tested on: HCC-2998 colon
[7] = tested on: KM12 colon
[8] = tested on: SW-620 colon

| Structure (SMILES) | growth [1] | growth [2] | growth [3] | growth [4] | growth [5] | growth [6] | growth [7] | growth [8] |
| --- | --- | --- | --- | --- | --- | --- | --- | --- |
| CNC(=O)c1cccc(-c2ccc3c(N4CCOC[C@@H]4C)nc(N4CCOC[C@@H]4C)nc3n2)c1 | -24.4% (active) and -34.1% (active) | -7.8% (active) and -13.9% (active) | 2.05% (active) and -13.4% (active) | 5.66% (active) and 4.27% (active) | 27.7% (inactive) and 15.4% (inactive) | 18.6% (inactive) and 4% (active) | 11.7% (inactive) and 13.2% (inactive) |  |
| Clc1ccc(SSc2ccc(Cl)cc2)cc1 | 96.2% (inactive) and 103% (inactive) | 89% (inactive) and 9.06% (active) | 94% (inactive) and 100% (inactive) |  | 95.9% (inactive) and 71% (inactive) | 96.8% (inactive) and 98% (inactive) | 107% (inactive) | 97.3% (inactive) and 88.8% (inactive) |
| COc1ccc(S(=O)(=O)N2CCOCC2)cc1NC(=O)c1[nH]c(C)c2c1CCCCC2=O | 107% (inactive) and 42% (inactive) | 116% (inactive) and 102% (inactive) | 105% (inactive) and 35.8% (inactive) | 91.1% (inactive) and 27.6% (inactive) | 109% (inactive) and 101% (inactive) |  | 110% (inactive) and 65% (inactive) | 103% (inactive) and 67.5% (inactive) |
| CC(CN=Cc1ccccc1O)N=Cc1ccccc1O (stereo unspecified) | 96.9% (inactive) and 94.2% (inactive) | 67.1% (inactive) and 118% (inactive) | 94% (inactive) and 122% (inactive) | 94.9% (inactive) and 95.8% (inactive) | 104% (inactive) and 102% (inactive) |  | 102% (inactive) and 113% (inactive) | 110% (inactive) and 96.8% (inactive) |
| COc1ccc2cc3[n+](cc2c1OC)CCc1cc2c(cc1-3)OCO2 | 38.2% (inactive) and 47.4% (inactive) | 28.8% (inactive) and 32.3% (inactive) | 59% (inactive) and 66.2% (inactive) |  | 68.5% (inactive) and 89.6% (inactive) | 56% (inactive) and 96.8% (inactive) | 40.7% (inactive) and 30.1% (inactive) | 79.3% (inactive) and 92.3% (inactive) |
| O=C(Nc1cccc(-n2ccc3c(NC(=O)c4ccccc4)nccc32)c1)c1ccc(Cl)c(C(F)(F)F)c1 | -36.7% (active) and 88.1% (inactive) | -75.1% (active) and 76.7% (inactive) | -59% (active) and 54.9% (inactive) | -48.5% (active) and 37.4% (inactive) | -99.1% (active) and 32.4% (inactive) |  | -54.5% (active) and 42.7% (inactive) | -73.8% (active) and 48.8% (inactive) |
| O=[N+]([O-])c1ccc(N/N=C\c2cc(Br)ccc2O)nc1 | 16% (inactive) and 33% (inactive) | 25.6% (inactive) | 29.3% (inactive) and 25.2% (inactive) |  | 10.1% (inactive) and 15.2% (inactive) | 23.2% (inactive) and 23% (inactive) | 32.5% (inactive) and 24% (inactive) | 27.3% (inactive) and 34.3% (inactive) |
| C=C1C(=O)O[C@H]2[C@H]1CC/C(COC(=O)NC1CCC(O)CC1)=C\CC[C@@]1(C)O[C@@H]21 (stereo partly specified) | 59.6% (inactive) and 47.6% (inactive) | 83.3% (inactive) and 79.1% (inactive) | 58.4% (inactive) and 54.8% (inactive) | 75.2% (inactive) and 66.7% (inactive) | 41.5% (inactive) and 33% (inactive) |  | 96.8% (inactive) and 97.9% (inactive) | 27.4% (inactive) and 30.1% (inactive) |
| CC1CCCc2sc3nc(NNC(=O)c4cnccn4)n(-c4ccccc4)c(=O)c3c21 (stereo unspecified) | 10.9% (inactive) and 3.31% (active) | 12.8% (inactive) | 27.9% (inactive) and 21.5% (inactive) |  | 7.09% (active) and -13.3% (active) | 34.2% (inactive) and 40.9% (inactive) | 20% (inactive) and 19.2% (inactive) | 23.7% (inactive) and 19.7% (inactive) |
| COC(=O)c1nc(N)nc(C(=O)OC)c1C(=O)c1ccc(OC)cc1 | 101% (inactive) and 35.5% (inactive) | 144% (inactive) and 77.1% (inactive) | 104% (inactive) and 66.8% (inactive) | 96% (inactive) and 41.9% (inactive) | 108% (inactive) and 38.1% (inactive) |  | 107% (inactive) and 53.7% (inactive) | 113% (inactive) and 61.9% (inactive) |
| CCC(C)C1(C2CCCC2)NC(=O)NC1=O (stereo unspecified) | 97.1% (inactive) and 98.3% (inactive) | 107% (inactive) | 121% (inactive) and 102% (inactive) | 99.3% (inactive) and 97.3% (inactive) | 100% (inactive) and 112% (inactive) |  | 106% (inactive) and 111% (inactive) |  |
| CNC(=O)c1ccc(C)c(-n2c(C)cc(OCc3ccc(F)cc3F)c(Br)c2=O)c1 | 40.9% (inactive) and 58.7% (inactive) |  | 85.4% (inactive) and 99.4% (inactive) | 82.8% (inactive) and 90.5% (inactive) | 68.1% (inactive) and 78.4% (inactive) | 67.5% (inactive) and 72.6% (inactive) | 90% (inactive) and 92.5% (inactive) | 79.9% (inactive) and 95.9% (inactive) |
| CCN(CC)C(=S)SSC(=S)N(CC)CC | 79.4% (inactive) and 87.3% (inactive) | 90.6% (inactive) and 90.3% (inactive) | 83.3% (inactive) and 106% (inactive) | 71.4% (inactive) and 95.9% (inactive) | 58.6% (inactive) and 93.8% (inactive) |  | 88.8% (inactive) and 97.5% (inactive) |  |
| Cc1ccc(NCSc2ccc(Cl)cc2)cc1 | 74.3% (inactive) and 62.4% (inactive) |  | 63.8% (inactive) and 65.7% (inactive) | 86.9% (inactive) and 80.7% (inactive) | 85% (inactive) and 91% (inactive) | 92.4% (inactive) and 94.9% (inactive) | 61.4% (inactive) and 66.5% (inactive) | 86.2% (inactive) and 96.6% (inactive) |
| COc1cc2c(c(OC)c1OC)-c1ccc(OC)c(=O)cc1[C@@H](NC(C)=O)CC2 | 69.8% (inactive) and 49.2% (inactive) and 70.5% (inactive) | 4.27% (active) and -10% (active) and -7.06% (active) | -49.9% (active) and -0.781% (active) and -50.8% (active) | 15.1% (inactive) and 15.6% (inactive) and 11.7% (inactive) | 1.53% (active) and 0.462% (active) and 0.179% (active) | 3.25% (active) and 13.4% (inactive) and -59% (active) | -6.61% (active) and 2.96% (active) and -29.9% (active) |  |
| N#CCCOc1ccccc1 | 96.5% (inactive) | 88.2% (inactive) | 96.4% (inactive) | 94.1% (inactive) | 106% (inactive) | 110% (inactive) | 106% (inactive) |  |
| O=C(O)CN(CCN(CC(=O)O)CC(=O)O)CCN(CC(=O)O)CC(=O)O | 9.23% (active) and 101% (inactive) | -10.9% (active) and 92.1% (inactive) | 17.1% (inactive) and 101% (inactive) | 18% (inactive) and 85.5% (inactive) and 101% (inactive) | 3.66% (active) and 91.9% (inactive) and 100% (inactive) | 15.8% (inactive) and 105% (inactive) and 110% (inactive) | 15.9% (inactive) and 112% (inactive) and 108% (inactive) |  |
| O=CC(O)C(O)C(O)CO (stereo unspecified) | 109% (inactive) and 96.5% (inactive) | 104% (inactive) | 112% (inactive) and 109% (inactive) |  | 112% (inactive) and 102% (inactive) |  | 103% (inactive) and 102% (inactive) |  |
| COc1ccc2ccccc2c1/C=N/N1CCCCC1 | 94.2% (inactive) | 102% (inactive) | 99.1% (inactive) | 84% (inactive) | 102% (inactive) | 109% (inactive) | 108% (inactive) |  |
| C#CCN(C)Cc1ccccc1 | 96.9% (inactive) and 99.3% (inactive) |  | 107% (inactive) and 98.3% (inactive) | 118% (inactive) and 95.9% (inactive) | 99.6% (inactive) and 86.9% (inactive) | 103% (inactive) and 97.7% (inactive) | 109% (inactive) and 102% (inactive) | 104% (inactive) and 103% (inactive) |
